The supplement of paper PMC7726561

molecular target: HLA-C*04:01; assay: thermal melting temperature (Tm) of peptide-HLA complex; higher = more thermostable pHLA complex; conditions: C1R-A*02:01
Procedure: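 Endogenous HLA-C*04:01 ligands were detected in the thermostability assays of both the C1R-A*02:01 and C1R-B*07:02 lines. Lysates were heated 10 min at 37-73 °C and pHLA immunoprecipitated with W6/32. Peptides were quantified by DIA-MS and Tm was taken from a logistic sigmoid fit.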

In order of rising thermal melting temperature:
1. TFDVSPKAV  41.9 °C
2. FFEEFGKL  44.3 °C
3. NYDEHISNF  44.8 °C
4. TFDVSILTI  44.9 °C
5. YFPELIANF  45.6 °C
6. SWDIVVQRV  46.9 °C
7. SFDEIHQLF  47.8 °C
8. TYDYAKTIL  49 °C
9. FFDSQGQVLL  51 °C
10. IFDRVLTEL  51.3 °C
11. NFDDIKNGL  52.1 °C
12. VYDPSLKTLL  52.3 °C
13. AFDASRTSF  52.4 °C
14. DFDMTLSRF  52.8 °C
15. SFDAHLTEL  53 °C
16. GGSFDVADRMF  53.1 °C
17. MPDDLLTTL  53.1 °C
18. IFDQSGTYL  53.4 °C
19. TFDLTVVSY  53.5 °C
20. FLPEAPAEL  54.1 °C
21. IYDEVVKL  54.3 °C
22. RFEDSPSYV  54.4 °C
23. FFDPSLLHL  55.4 °C
24. FFDTNTSVL  55.5 °C
25. AFDLTEQRY  55.9 °C
26. RFDESMQVF  55.9 °C
27. AFDLSQVLF  56.1 °C
28. VFDVTAPNTF  56.1 °C
29. LYDLVTEKM  56.2 °C
30. LYDEAIRHF  56.5 °C
31. QYDEAVAQF  56.7 °C
32. NFDNILNSF  56.8 °C
33. SFEEKPVYI  56.8 °C
34. VLDDKDYFL  57 °C
35. HFDLSVIEL  57.1 °C
36. LFDDKAVEI  57.2 °C
37. YFDDLKGEM  57.9 °C
38. SYDLANRDF  58.3 °C
39. SFDETVTHF  58.6 °C
40. IYDEAISSF  58.9 °C
41. VFDKTLAEL  58.9 °C
42. VFDTAIAHL  59 °C
43. VFDPIGHF  59.3 °C
44. IFDGNVAHI  59.7 °C
45. FLDLTEQEF  59.8 °C
46. VFDEAIRAVL  60.2 °C
47. FWDGKIVLV  62.5 °C

same assay, conditions: C1R-B*07:02

In order of rising thermal melting temperature:
1. VLDDKDYFL  42.4 °C
2. YFPELIANF  45.3 °C
3. FFEEFGKL  46.5 °C
4. TYDYAKTIL  46.9 °C
5. TFDVSILTI  47.2 °C
6. TFDVSPKAV  48.1 °C
7. NYDEHISNF  48.9 °C
8. SWDIVVQRV  49 °C
9. NFDDIKNGL  50.4 °C
10. IYDEVVKL  51.6 °C
11. SFDEIHQLF  52 °C
12. RFEDSPSYV  52.3 °C
13. VYDPSLKTLL  52.4 °C
14. AFDASRTSF  52.8 °C
15. SFDAHLTEL  52.9 °C
16. GGSFDVADRMF  53.2 °C
17. FFDSQGQVLL  53.6 °C
18. DFDMTLSRF  54.5 °C
19. IFDRVLTEL  54.7 °C
20. SFEEKPVYI  55.5 °C
21. FFDPSLLHL  55.8 °C
22. FLPEAPAEL  55.9 °C
23. IFDQSGTYL  56.4 °C
24. AFDLTEQRY  56.4 °C
25. AFDLSQVLF  56.5 °C
26. LFDDKAVEI  57.2 °C
27. SYDLANRDF  57.8 °C
28. RFDESMQVF  58.5 °C
29. NFDNILNSF  58.7 °C
30. VFDTAIAHL  58.7 °C
31. VFDEAIRAVL  58.8 °C
32. VFDPIGHF  58.8 °C
33. IFDGNVAHI  59 °C
34. VFDKTLAEL  59.1 °C
35. QYDEAVAQF  59.2 °C
36. YFDDLKGEM  59.4 °C
37. FFDTNTSVL  59.4 °C
38. SFDETVTHF  59.8 °C
39. LYDEAIRHF  60 °C
40. HFDLSVIEL  60.5 °C
41. FLDLTEQEF  60.6 °C
42. FWDGKIVLV  60.7 °C
43. LYDLVTEKM  60.7 °C
44. VFDVTAPNTF  61.1 °C
45. TFDLTVVSY  61.8 °C
46. IYDEAISSF  62.7 °C
47. MPDDLLTTL  63.4 °C
